Screening results deposited in PubChem by Sanford-Burnham Center for Chemical Genomics.
Most compounds without a hit are left out; they make up all but 2.1% or so of the library.
eIF4H inh: human eIF4H binding inhibitors, primary screen, translation initiation inhibitor project, biochemical, uHTS, fluorescence polarization; Eukaryotic translation initiation factor 4H (Homo sapiens), Q15056; eIF4H fluorescence polarization binding assay; inhibition, % at 35 µM; actives 0.94% (n = 290,000); AID 2012, 2009;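 note: calls also rest on retests at 20 µM and on dose response follow-up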
CendR NRP1 mod: modulators of CendR peptide binding to NRP-1, primary screen, biochemical, fluorescence polarization, uHTS; Neuropilin-1 (Homo sapiens), O14786; inhibition, % at 25 µM; actives 0.85% (n = 360,000); FAM-RPARPAR peptide binding to NRP-1;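 active = inhibition or corrected inhibition above about 18%, plus a signal ratio from 0.5 to 1.5, limit read from the data, passing the limit was not always enough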
PABP polyA inh: PABP poly(A) RNA binding inhibitors, primary screen, biochemical, fluorescence polarization, uHTS | actives 1% (n = 290,000) | inhibition, % at 35 µM | Polyadenylate-binding protein 1 (Homo sapiens), P11940;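 note: calls also rest on retests at 20 µM and on dose response follow-up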
Target sequence (P11940 whole entry, looked up): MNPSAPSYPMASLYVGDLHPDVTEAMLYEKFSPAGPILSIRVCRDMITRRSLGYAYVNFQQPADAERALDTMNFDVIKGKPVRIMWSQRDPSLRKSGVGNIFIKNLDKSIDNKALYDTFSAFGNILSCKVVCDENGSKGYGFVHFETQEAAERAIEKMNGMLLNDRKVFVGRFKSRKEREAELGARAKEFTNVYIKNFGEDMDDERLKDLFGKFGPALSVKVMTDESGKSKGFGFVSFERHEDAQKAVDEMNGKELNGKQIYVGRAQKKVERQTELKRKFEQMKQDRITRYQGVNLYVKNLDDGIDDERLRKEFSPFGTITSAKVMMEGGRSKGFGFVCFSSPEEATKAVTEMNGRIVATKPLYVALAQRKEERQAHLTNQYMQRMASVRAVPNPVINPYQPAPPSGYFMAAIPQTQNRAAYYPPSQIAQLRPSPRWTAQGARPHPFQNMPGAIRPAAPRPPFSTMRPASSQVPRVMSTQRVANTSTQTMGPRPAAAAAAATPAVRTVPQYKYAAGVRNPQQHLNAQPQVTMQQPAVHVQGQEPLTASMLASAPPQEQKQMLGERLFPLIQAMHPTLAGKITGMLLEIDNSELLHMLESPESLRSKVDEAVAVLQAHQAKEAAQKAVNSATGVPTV
MLLE-PAM2 inh: inhibitors of PABP1 MLLE–PAM2 peptide binding, primary screen, biochemical, fluorescence polarization, FITC-PAM2, GST-MLLE | Polyadenylate-binding protein 1 (Homo sapiens), P11940 | inhibition, % at 20 µM | actives 0.36% (n = 360,000) | AID 588489, 2011; in the data active = inhibition above about 35%, passing the limit was not always enough;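 note: plate controls were DMSO wells with GST-MLLE for no effect and wells lacking GST-MLLE protein for full effect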
The depositor's hits bear a star; u = inconclusive; x = no result given; + = active, no number. Unless noted, the rule behind the calls is not given here.

SMILES	eIF4H inh	CendR NRP1 mod	PABP polyA inh	MLLE-PAM2 inh
CC(c1nc2ccccc2c(=O)[nH]1)N(C)c1ccc2ccccc2c1 (stereo not drawn)	17	10	35	42*
CCN(C(=O)CSc1nnnn1C)C1CCS(=O)(=O)C1 (stereo not drawn)	x	3	x	1
CS(=O)(=O)c1ccc2nc(NC3(C(F)(F)F)N=C4SCCN4C3=O)sc2c1 (stereo not drawn)	-12	-16	-4	42*
CCOc1ccccc1NC(=O)COC(=O)c1ccccc1SCC(=O)N1CCCC1	x	-2	x	5
O=C(NCC1CC1)C1(S(=O)(=O)c2ccccc2)CC=CC1	-7	21*	-9	0
CCN(CC)C(=O)C1=C(C)N(Cc2ccccc2)C(=O)C(CC(=O)NCCN2CCOCC2)C1 (stereo not drawn)	x	4	x	-1
O=C(NC(=S)Nc1ccc(CN2CCOCC2)cc1)c1ccc([N+](=O)[O-])cc1	-5	1	-1	52*
C#CCSC1=C(C#N)C(c2cccs2)C(C(=O)OCC)=C(C)N1 (stereo not drawn)	63*	-36	16*	8
O=C(O)C1CSC(c2ccncc2)N1 (stereo not drawn)	0	1	3	38*
COc1ccc(NS(=O)(=O)c2cccc(C(=O)NNC(=O)c3ccccc3O)c2)cc1	x	-12	x	7
COc1ccc(CN2CCN(CCC(C)C)C(CCO)C2)cc1Cn1cncn1 (stereo not drawn)	-1	3	0	2
O=C1CC(c2ccco2)CC(O)=C1C=Nc1cc(Cl)ccc1Cl (stereo not drawn)	104	0	-4	1
CCOC(=O)C1=C(C)NC(C)=C(C(=O)OCC)C1c1ccc(O)cc1	7.4*	16	82*	-4
CN1CCc2c(sc3c2C(=O)NC(c2ccccn2)N3)C1 (stereo not drawn)	u	-1	u	51
O=C(c1[nH]c(C(F)(F)F)nc1-c1ccccc1)N1CCN(C(=O)C2CCCO2)CC1 (stereo not drawn)	x	6	x	-7
O=C(CSCc1ccccc1)Nc1ccc(S(=O)(=O)N2CCOCC2)cc1	-4	27*	4	2
CN1CCc2cccc3c2[C@@H]1Cc1ccc(O)c(O)c1-3	26	26*	-6	46*
COc1ccc(Nc2cc(Nc3ccccc3)ncn2)cc1	2	1	-2	-4
COc1ccc(NC(=O)Nc2cccs2)cn1	35	-7	36	18
O=C1CC/C=C\C[C@@H](CC(=O)N(CCO)Cc2ccccc2)C(=O)NCCO1	x	26*	x	-7
CC1=NN(CCC#N)C(=O)/C1=C/c1ccc(N(C)C)cc1	77*	-33	8	-84
COc1cccc(NC(=O)CN(C)C(=O)C(CCSC)NC(=O)c2ccco2)c1 (stereo not drawn)	x	18*	x	7
COc1ccc(N/C=C/C(=O)C(C)(C)C)cc1	2	31*	-5	-6
O=C(/C=C/c1ccc(Cl)cc1)Nc1nccs1	+	1	61	5
C=CCNC(=O)COC(=O)c1c2c(nc3ccccc13)CCC2	59*	8	36*	-8
SMILES	eIF4H inh	CendR NRP1 mod	PABP polyA inh	MLLE-PAM2 inh
CCOc1ccccc1N(CC(=O)N1CCOCC1)S(=O)(=O)c1ccc(SC)cc1	-11	28*	8	26
CC1(C)CC(=O)C(CO)=C(c2cccc3ccccc23)C1=O	x	10	x	12
CCCN(C(=O)c1cc2c(s1)CCC2)c1c(N)n(Cc2ccccc2)c(=O)[nH]c1=O	96*	-3	55*	-5
O=C(O)CCC(C(=O)O)n1c(O)c(C2=c3ccccc3=NC2=O)sc1=S (stereo not drawn)	-3	-9	25	40*
CCCCC(O)(CCCC)C(=O)N/N=C(\C)c1ccc(Cl)cc1	84*	7	52*	-4
CCN1CCN(C(=O)Cn2nc(C)c3sc4ccccc4c3c2=O)CC1	-1	1	-3	4
CCC1(c2ccc(OC)cc2)NC(=O)N(CC(=O)NC2CCCCC2C)C1=O (stereo not drawn)	x	23*	x	-2
CCN1CCN(C(c2cccs2)C(C)NC(=O)c2c(F)cccc2F)CC1 (stereo not drawn)	-3	-3	4	-6
Nc1c(N2CCCC2)cc(Cl)c2nonc12	17	14	32	24
CNC(=O)COc1ccc2oc3c(c2c1)CCCC3	2	5	24	7
O=C(COc1ccc(Br)cc1CO)Nc1ccc(F)cc1	-2	26*	-8	4
Cn1c(=O)c2ncn(CC(=O)NC3CCCCCC3)c2n(C)c1=O	-6	9	80*	-112
S=C(NCCc1ccccc1)N1CCC2CC1c1cc(-c3ccc4c(c3)OCO4)ccc12 (stereo not drawn)	x	1	x	-55
Oc1ccccc1-c1ccn[nH]1	x	32*	x	-2
Cc1n[nH]c(=O)nc1NCc1ccccc1	-1	-11	2	2
O=C(N/N=C/c1ccccn1)c1sc2ccccc2c1Cl	15	-52	10	3
CCN(C(=O)COC(=O)c1cc2c(s1)CCCCC2)C1CCS(=O)(=O)C1 (stereo not drawn)	57	5	-8	5
COc1ccc([C@H]2N[C@]3(CCCN(Cc4ccc(C(F)(F)F)cc4)C3=O)[C@H]3C(=O)N(C)C(=O)[C@@H]23)cc1	x	-16	x	0
COCCNC(=O)C1(C)CCN(Cc2ccc(C(C)C)cc2)C1 (stereo not drawn)	x	-14	x	-14
COc1ccc(C2=CC(c3ccco3)n3ncnc3N2)cc1 (stereo not drawn)	u	58	-9	144
O=C(CN1C(=O)c2ccccc2S1(=O)=O)Nc1ncc(Cl)cc1Cl	x	17	x	49*
Cc1ccc(NC(=O)CN(C)CC(=O)Nc2ccccc2Oc2ccccc2)cc1	-1	6	-10	-5
Cc1csc(SCC(=O)Nc2cc(S(=O)(=O)N3CCCC3)ccc2Cl)n1	2	5	3	-3
COc1ccccc1NS(=O)(=O)c1ccc(O)c(NC(=S)NCC2CCCO2)c1 (stereo not drawn)	0	6	0	40*
C[C@H]1c2cccc(O)c2C(O)=C2C(=O)C3(O)C(O)=C(C(N)=O)C(=O)[C@@H](N(C)C)[C@@H]3[C@@H](O)[C@@H]21 (stereo partly drawn)	x	-6	x	1
SMILES	eIF4H inh	CendR NRP1 mod	PABP polyA inh	MLLE-PAM2 inh
C=CCSc1nnc(NC(=O)c2cn(CC)c3nc(C)ccc3c2=O)s1	49	-38	53*	-100
COC(=O)C1=C(C(=O)OC)C(c2cc(Br)ccc2O)c2sc(=O)[nH]c2S1 (stereo not drawn)	0	-19	-22	44*
CCOc1ccccc1NC(=S)NNS(=O)(=O)c1c(C)cc(C)cc1C	0	-3	13	41*
COc1ccc(C(=O)c2c3ccc(OC)cc3[n+]([O-])n2Cc2ccc(C(N)=O)cc2)cc1	x	2	x	2
CSC1=N/C(=C\c2ccc(Br)o2)C(=O)S1	57*	-30	16*	0
CCOC(=O)c1cccc(N2CC3CNC(=O)C2(C(=O)OC)N3C)c1 (stereo not drawn)	x	21*	x	4
Cc1cc(Cl)ccc1OC(C)C(=O)Nc1ccc([N+](=O)[O-])cn1 (stereo not drawn)	9	26*	-3	-4
